Source: PubChem BioAssay
Compounds with a hit are over-represented: about 7.9% of the library has one in this group of screens.
Lassa entry inh: qHTS for Inhibitors of binding or entry into cells for Lassa Virus; Lassa virus pseudotype entry inhibition, cell reporter; Potency, µM (highest dose often 37.9 µM), usual class: inhibitors; hit rate 1.2% among 300,000; calls by dose curve; tested in HEK293 cells; note: nearly all actives have a fitted effect of over 50% in size
HCMV inh: qHTS Assay for inhibitors of the human cytomegalovirus (HCMV); activity change, negative = inhibition, % at 57.5 µM; AID 1259415, 2018; HFF cells, HCMV-luciferase reporter, 72 h; active compounds read low; hit rate 4.5% among 410,000; in the data active = activity change below about -60%; inconclusive = no clear call, values can overlap the other calls; inactive = above about -39%
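Luciferase read-out from HCMV-luciferase-infected HFFs (MOI 1 PFU/cell) 72 h post infection at 37C; compounds added after 16 h cell attachment; activity normalized between buffer-only basal and Salinomycin (10uM) inhibitor controls.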
FMDV inh: High Throughput Screening for Foot and Mouth Disease Virus Antivirals; FMDV antiviral cell-based qHTS; Potency, µM (highest dose often 57.9 µM), most hits filed as inhibitors; hit rate 1.2% among 410,000; AID 1159524, 2015; calls by dose curve; tested in HEK293T cells; note: read-out not given here; nearly all actives have a fitted effect of over 45% in size
MARV entry inh: qHTS for inhibitors of binding or entry into cells for Marburg Virus; Marburg virus pseudotyped entry inhibition, cell reporter; Potency, µM (doses to about 37.8 µM), usual class: inhibitors; hit rate 1.8% among 300,000; calls by dose curve; tested in HEK293 cells
HCV inhibitor: qHTS Assay for Inhibitors of Hepatitis C Virus (HCV) | hit rate 3.4% among 340,000 | Potency, µM (doses to about 41.8 µM), usual class: inhibitors | Huh7.5.1 HCVcc-Cre infection, luciferase reporter, 44 h
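Cells (1,000/well) were plated 4 h before compound, then infected with HCVcc-Cre virus (~0.5 moi). After 44 h further culture, infection was read as luciferase luminescence following a 15 min substrate incubation at room temperature.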
G2M arrest HeLa: Cell cycle validation with wells to cells screening paradigm. shares compounds with MARV entry inh. HeLa cell cycle G2/M arrest, Hoechst DNA content imaging. Potency, µM, hits mostly inhibitors. hit rate 60% among 25
WI-38 tox: High Content Assay for Compounds that inhibit the Assembly of the Perinucleolar Compartment: WI-38 Cytotoxicity; shares compounds with MARV entry inh; WI-38 normal lung fibroblasts, ATPLite luminescence ATP viability, 24 h; Potency, µM (highest dose often 46.1 µM), actives largely listed as inhibitors; 120 tested, under 10 active; AID 2729, 2010
PNC inh conf: High Content Assay for Compounds that inhibit the Assembly of the Perinucleolar Compartment: Confirmation of PNC Inhibition | PC3M PTB-GFP, PNC prevalence imaging, 16 h | AID 2730, 2010 | shares compounds with MARV entry inh | Potency, µM (doses to about 46.1 µM), usual class: inhibitors | hit rate 50% among 120
PC3M caspase: High Content Assay for Compounds that inhibit the Assembly of the Perinucleolar Compartment: PC3M Caspase 3/7 Activation; activity change, positive = activation, % at 46.1 µM; PC3M-GFP caspase 3/7 activation, luminescence, 24 h; AID 2731, 2010; shares compounds with MARV entry inh; 120 tested, under 10 active
HCV inh confirm: qHTS Assay for Inhibitors of Hepatitis C Virus (HCV): Confirmation Assay for Cherry-picked Compounds | shares compounds with HCV inhibitor | HCVcc-Cre infectious virus cell assay, luciferase, inhibition | Potency, µM (top dose mostly 41.8 µM), hits mostly inhibitors | hit rate 78% among 640; note: nearly all actives have a fitted effect of over 80% in size
HCV cytotox: qHTS Assay for Inhibitors of Hepatitis C Virus (HCV): Cytotoxicity Counterscreen for Cherry-picked Compounds; shares compounds with HCV inhibitor; HCV host cell line cytotoxicity counterscreen; Potency, µM (top dose mostly 41.8 µM), hits mostly inhibitors; hit rate 22% among 640;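 note: 44 h compound exposure; nearly all actives have a fitted effect of over 55% in size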
Hits are given with their value; . = inactive; ? = inconclusive; / = not tested or not shown; ! = not confirmed by another sample. Unless noted, calls come from the whole dose curve; as a rule, active = well fitted curve in the direction sought with a large enough effect; inconclusive = small, poorly fitted or top-dose-only effect, or another doubt; inactive = no such curve, though single readings can be large; an effect the other way counts as inactive or inconclusive.

SMILES | Lassa entry inh | HCMV inh | FMDV inh | MARV entry inh | HCV inhibitor | HCV inh confirm | HCV cytotox | others
COc1ccc(N=Nc2ccc(N)nc2N)cc1 | ? | . | . | ? | . | / | /
Cc1ccc(-c2csc3ncnc(SCC(=O)Nc4nnc(C)s4)c23)cc1 | . | . | . | ? | . | / | /
COc1cc(C)c(C(=O)Oc2cc(C)c(C(=O)O)c(O)c2)c(O)c1 | / | . | . | / | 0.79µM | . | .
COc1cc2c(cc1NC(=O)COC(=O)CNS(=O)(=O)c1ccc(C)cc1)oc1ccccc12 | . | . | . | . | ? | 7.9µM | .
CN1CCN(/N=C/c2ccc(-c3ccc([N+](=O)[O-])cc3Cl)o2)CC1 | . | ? | . | ? | 8.9µM | ? | .
NC(=O)c1ccc(NC(=O)CCc2nc3ccccc3s2)cc1 | / | . | . | / | . | / | /
COc1cc(/C=N/NC(=O)c2ccc(CSc3nc4ccccc4[nH]3)cc2)cc(OC)c1OC | ? | . | ? | ? | ? | / | / | WI-38 tox=.;PNC inh conf=.;PC3M caspase=.
CC1CC(C)C(=O)C(C(CC2CC(=O)NC(=O)C2)OC(=O)CC(=O)c2ccccc2)C1 (stereo not given) | ? | -98 | . | ? | 5µM | 13µM | .
Oc1ccc(-c2nc(-c3ccc(F)cc3)c(-c3ccncc3)[nH]2)cc1 | ? | . | ? | 5µM | ? | / | / | G2M arrest HeLa=?
Cc1c(C#N)c(N)nc2c3c(sc12)NC(=O)CC3c1ccc(F)cc1 (stereo not given) | . | . | . | ? | . | / | / | WI-38 tox=.;PNC inh conf=.;PC3M caspase=.
COc1ccc(N2CCCC2)c(NC(=O)c2ccc([N+](=O)[O-])o2)c1 | . | . | ? | . | ? | / | /
COc1ccc(S(=O)(=O)N[C@@H](C)C(=O)OCC(=O)Nc2cc3oc4ccccc4c3cc2OC)cc1 | . | . | . | ? | 6.3µM | 22µM | .
CCc1nnc(NC(=O)c2ccc(OC)cc2OC)s1 | ? | . | / | ? | 8.9µM | . | .
Cc1[nH][nH]c(=O)c1C(c1ccc(Cl)cc1)c1c(C)[nH][nH]c1=O | . | . | . | . | . | / | /
Cc1cccc(C)c1Nc1c(-c2ccc(N3CCOCC3)cc2)nc2ncccn12 | . | . | . | . | ? | / | / | WI-38 tox=.;PNC inh conf=.;PC3M caspase=.
N#CCCN(C(=O)COC(=O)C1CCN(S(=O)(=O)c2ccccc2C(F)(F)F)CC1)c1ccccc1 | / | . | . | / | . | / | /
Cc1ccc(S(=O)(=O)N2C[C@H]3N(C(=O)OC(C)C)N(C(=O)OC(C)C)C[C@H](OC(=O)Nc4cccs4)[C@@]3(O)C2)cc1 | / | . | ? | / | / | / | /
CC(C)(c1ccccc1)c1ccc(OCCN2CCOCC2)cc1 | / | . | . | / | . | / | /
O=C(/C=C/c1ccco1)Nc1ccc(-c2nc3ccccc3[nH]2)cc1 | . | ? | . | ? | 2.8µM | 6.3µM | ?
Cn1cc(CNCc2ccc(OC(F)(F)F)cc2)c(-c2ccc3c(c2)OCCO3)n1 | / | -81 | ? | / | 1µM | 1µM | 5µM
C/C(N)=C(/C#N)C(=O)COC(=O)c1cc(C)n(-c2ccc(F)cc2)c1C | ? | . | . | 2µM | ? | / | / | WI-38 tox=.;PNC inh conf=13µM;PC3M caspase=.
Cc1ccc(CNC(=O)CN2C(=O)CSc3ccc(S(=O)(=O)N4CCC(C)CC4)cc32)cc1 | . | . | . | ? | . | / | /
O=C(NNc1ccnc2cc(Cl)ccc12)C1CCCCC1 | . | -82 | ? | ? | 2.8µM | 0.89µM | 1.6µM
O=C(Nc1cccnc1)Nc1ccccc1Cl | ? | . | . | ? | ? | / | /
COc1cc2c(cc1O)CCC1C2CC[C@]2(C)[C@@H](O)CC[C@@H]12 (stereo not given in full) | / | / | / | ? | / | / | / | G2M arrest HeLa=1.1
SMILES | Lassa entry inh | HCMV inh | FMDV inh | MARV entry inh | HCV inhibitor | HCV inh confirm | HCV cytotox | others
S=C(NCCc1ccccc1)NC1CCC(NC(=S)NCCc2ccccc2)CC1 (stereo not given) | ? | ? | . | . | . | / | /
O=c1oc2ccccc2cc1-c1cn2cc(Cc3cc(Cl)ccc3Cl)sc2n1 | . | . | . | ? | / | / | /
Cc1ccc(NC(=S)NCCc2ccc(S(N)(=O)=O)cc2)cc1C | . | . | . | . | ? | / | / | WI-38 tox=.;PNC inh conf=.;PC3M caspase=.
CC(=O)c1ccc(NC(=O)C2=CC(c3ccco3)=NS(=O)(=O)N2C)cc1 | / | . | . | / | . | / | /
O=C(CN1CCOCCOCCOCC1)Nc1ccccc1 | . | . | / | . | . | / | /
C[C@H]1C[C@@H]2[C@H]([C@@H](O)C[C@@]3(C)[C@H]2CC[C@]3(O)C(=O)CO)[C@@]2(C)C=CC(=O)C=C12 | . | . | . | . | 5.6µM! | . | .
COc1cc(OC)c(/C=C2/C(=O)Nc3ccccc32)c(OC)c1 | ? | / | / | 0.89µM | / | / | / | G2M arrest HeLa=2
CN(C)c1ccc(N=Nc2ccccc2C(=O)OCC(=O)NC2CCCC2)cc1 | ? | ? | . | ? | . | / | / | WI-38 tox=?;PNC inh conf=?;PC3M caspase=.
COc1cc(/C=N/NC(=O)c2ccc3nc[nH]c3c2)cc(OC)c1OC | . | / | . | . | . | / | /
CN1CCN(/N=C/c2ccc(Cl)c(Cl)c2)CC1 | ? | . | . | ? | ? | ? | .
Cc1nn(C)cc1CN(C)C(=O)CCc1nnc(CCC2CCCCC2)o1 | / | . | . | / | . | / | /
C/C(=N\NC(=O)C(C)n1nc(C)c([N+](=O)[O-])c1C)c1ccccc1O (stereo not given) | 13µM | -101 | . | 9.2µM | 2.5µM | 7.9µM | ?
CCOc1ccc(OCC)c(NC(=O)CCc2nc3cccnc3n2Cc2cccs2)c1 | . | . | . | ? | / | / | /
COc1cc2c(cc1NC(=O)COC(=O)[C@@H](NS(=O)(=O)c1cccc(Cl)c1)C(C)C)oc1ccccc12 | . | . | . | ? | ? | 13µM | .
O=c1c2ccccc2nnn1CSc1ccc2ccccc2n1 | . | . | . | . | . | / | / | WI-38 tox=.;PNC inh conf=?;PC3M caspase=.
COC[C@H]1O[C@]2(c3ccccc3)CO[C@@H]1[C@@H](C=Cc1ccccc1)C2 | ? | / | / | . | / | / | /
COc1cccc(-n2c(-c3ccccc3F)nc3c(cnn3-c3ccc(C)cc3)c2=O)c1 | ? | . | . | . | / | / | /
